Rango release inh: prevents RanGTP from dissociating the Rango-importin beta complex; Potency, µM (doses to about 46.1 µM); 340,000 tested, 0.071% active; Biochemical FRET Rango-importin beta, RanGTP-induced dissociation; O95149+P62826; note: nearly all actives have a fitted effect of over 45% in size
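Rango (0.1 uM)–importin beta (0.25 uM) complex; RanGTP-RCC1 trigger; 45 min RT; CFP/YFP FRET read.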
TSG101-PTAP inh: blocks PTAP/TSG101 interaction to inhibit HIV-1 budding. Potency, µM (titrated, usually from 115 µM), usual class: inhibitors. Fluorescence polarization, FITC-PTAP peptide / Tsg101 binding. Q99816. 340,000 tested, under 10 active; active = well fitted inhibition curve with a large enough effect in the main read-out, with a control signal flat, not every such curve was filed as active; inconclusive = small, poorly fitted or top-dose-only effect, or effect the other way, or a change in a side signal; inactive = no such curve, though single readings can be large or run the other way
Target sequence (Q99816 whole entry, looked up): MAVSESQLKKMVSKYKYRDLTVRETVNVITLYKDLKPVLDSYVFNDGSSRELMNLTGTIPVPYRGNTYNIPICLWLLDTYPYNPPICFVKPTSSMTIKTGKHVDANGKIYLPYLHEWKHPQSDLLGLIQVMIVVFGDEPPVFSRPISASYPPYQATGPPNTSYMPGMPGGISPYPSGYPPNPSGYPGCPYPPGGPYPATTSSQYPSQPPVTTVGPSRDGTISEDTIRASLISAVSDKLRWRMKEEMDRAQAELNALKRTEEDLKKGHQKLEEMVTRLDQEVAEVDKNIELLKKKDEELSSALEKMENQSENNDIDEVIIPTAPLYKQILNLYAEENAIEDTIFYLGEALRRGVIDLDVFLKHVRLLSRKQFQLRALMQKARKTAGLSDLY
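FP read-out: FITC-PTAP peptide, 50 nM final, binding Tsg101 binding domain, 10 uM final; 20 min, r.t.; 10 mM HEPES pH 7.5, 0.15 M NaCl, 0.01% Tween 20, 3 mM EDTA, 0.1 mM TCEP.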
D3 ag: activates the human D3 dopamine receptor; 410,000 tested, 0.58% active; D3R DiscoveRx beta-arrestin cells, luminescence, 90 min; P35462; max activation, %; in the data active = max activation above about 30%
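Agonist mode: compounds and dopamine controls were applied to plated cells for 90 min at 37 degrees C after an overnight attachment at 1500 cells/well. Luminescent read-out followed 30 - 60 minutes at room temperature with DiscoveRx detection reagent.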
MmCpn inh: M. maripaludis TRiC chaperonin inhibition; purified Mm-Cpn ATPase, ADP Transcreener TR-FRET; Potency, µM (titrated, usually from 76.9 µM), most hits filed as inhibitors; 330,000 tested, 0.031% active; active = well fitted inhibition curve with a large enough effect; inconclusive = small, poorly fitted or top-dose-only effect; note: nearly all actives have a fitted effect of over 80% in size
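ATPase read-out: TR-FRET ADP immunoassay (anti-ADP Eu cryptate vs ADP-d2), ex 320 nm, em 590/665 nm; signal drops as ADP forms. Enzyme 25 nM, ATP 10 uM, 30 min at 37°C after 10 min compound preincubation.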
DRD3 antagonist: blocks the human D3 dopamine receptor. D3R cells, DiscoveRx beta-arrestin luminescence, antagonist mode; hits give low values. max response, negative = inhibition, %. 360,000 tested, 2.5% active; in the data active = max response below about -50%; inconclusive = no clear call, values can overlap the other calls
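Cells expressing the human receptor were seeded at 1500 cells/well, incubated overnight at 37 degrees C in 5% CO2, then exposed to library compounds with dopamine controls for 90 minutes at 37 degrees C before luminescent detection.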
Rango-impB inh: inhibitors of Rango-importin beta complex formation; Q14974; Rango CFP/YFP FRET sensor + importin beta, 45 min; Potency, µM (series often up to 92.2 µM); 340,000 tested, 0.031% active; note: nearly all actives have a fitted effect of over 15% in size
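Inhibition scored from the CFP 486 nm/YFP 530 nm FRET ratio 45 min after adding 0.125 microM importin beta to 50 nM Rango biosensor preincubated 5 min with compound (room temperature, PBS with DTT, Tween-20, BSA). No-importin wells as positive control.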
Hits are given with their value; . = inactive; ? = inconclusive; / = no result given; ! = not active in a repeat. The list is not random: actives were taken first. Their share in the collection is about 2.9%. Unless noted, calls come from the whole dose curve.

SMILES	Rango release inh	TSG101-PTAP inh	D3 ag	MmCpn inh	DRD3 antagonist	Rango-impB inh
O=C(/C=C/c1ccc(Cl)cc1Cl)c1ccc[nH]1	.	.	.	.	.	.
c1ccc(-c2ccccc2OCCCCN2CCCCC2)cc1	.	.	.	.	-71.4	.
CCCCn1nnnc1C(CCSC)N1CCN(C/C=C/c2ccccc2)CC1 (stereo not given)	/	/	.	/	-121.6	/
CCC(C)Sc1cccc(-c2nc3ccccn3c2NCc2ccccc2)c1 (stereo not given)	?	.	33	.	.	?
CC(=O)SC[C@@H](C)C(=O)N1CCC[C@H]1C(=O)N[C@@H](Cc1ccccc1)C(=O)O	/	/	.	/	/	/
O=S(=O)(c1ccc(Cl)cc1)N1CCN(C2CCN(Cc3ccccc3)CC2)CC1	.	.	.	.	-63	.
COc1ccccc1N1CCN(C(=O)c2cc3c(-c4ccccc4F)nn(C)c3s2)CC1	/	/	56	/	/	/
CC(C)c1nc(C(=O)N2CCCC(N3CCN(c4cccc(Cl)c4)CC3)C2)cs1 (stereo not given)	.	.	.	.	.	.
O=C(N/N=C/C1CCCCC1)c1ccccc1-n1cccc1	.	.	36	.	.	.
Oc1ccccc1N1CCN(c2ncnc3scc(-c4ccccc4)c23)CC1	.	.	38.8	.	.	.
CCCC(=O)n1nc(-c2cccnc2)nc1NCc1ccc(OC)cc1	.	.	57.0!	.	.	.
CC1CCc2c(sc(NC(=O)c3ccc(Cn4cc([N+](=O)[O-])cn4)o3)c2C#N)C1 (stereo not given)	.	.	.	.	-69	.
CCOc1ccccc1NC(=O)C1CCN(S(=O)(=O)c2ccc3[nH]c(=O)oc3c2)CC1	/	/	.	/	/	/
CCOC(=O)c1cnc(N)nc1C(F)(F)F	.	.	.	.	.	.
Cc1ccc(-n2c(SCc3nc(-c4ccccc4C)no3)nnc2-c2ccncc2)cc1C	/	/	.	/	/	/
O=C(CSc1nn(-c2ccccc2)c(=S)s1)NC1CCS(=O)(=O)C1 (stereo not given)	.	.	.	.	.	.
CC1CCc2c(sc3ncnc(NCCN4CCOCC4)c23)C1 (stereo not given)	.	.	.	.	-71	?
CN1CCN(c2nc(NCc3ccco3)nc(N)c2[N+](=O)[O-])CC1	.	.	.	.	-80	.
O=C(Cn1nc(CNc2ccc(Cl)cc2)[n+]2c1CCCCC2)c1ccccc1	.	.	.	.	.	.
NC(=O)C1CCN(c2nc(-c3cccc(Br)c3)cs2)CC1	/	/	/	.	/	/
Cc1cccn2c(=O)c3cc(C(=O)NCCc4ccc(S(N)(=O)=O)cc4)n(C)c3nc12	/	/	.	/	/	/
CCC(c1nnnn1-c1c(C)cccc1C)N1CCN(c2ccc(C(F)(F)F)cc2[N+](=O)[O-])CC1 (stereo not given)	/	/	.	/	.	/
COc1ccc(C(c2nnnn2-c2c(C)cccc2C)N2CCN(C/C=C/c3ccccc3)CC2)cc1 (stereo not given)	/	/	.	/	-87	/
CCOc1ccccc1NC(=O)Cn1cc(C(=O)c2cccc(OC)c2)c(=O)c2ccc(C)nc21	/	/	.	/	/	/
Nc1nc(N2CCN(Cc3ccccc3)CC2)n[nH]1	.	.	51	.	.	.
SMILES	Rango release inh	TSG101-PTAP inh	D3 ag	MmCpn inh	DRD3 antagonist	Rango-impB inh
CCS(=O)(=O)N1CCc2cc(C(=O)Nc3cccc(C)c3C)ccc21	/	/	.	/	/	/
COCCN(CCOC)C(=O)C1CCCN(S(=O)(=O)c2ccc(NC(=O)OC)cc2)C1 (stereo not given)	.	.	.	.	.	.
CCN1CCN(C2=C(Cl)C(=O)N(Cc3ccccc3)C2=O)CC1	.	.	.	.	-50.5	.
COc1ccccc1CNC(=O)Cc1ccc(C)cc1	.	.	.	.	.	.
COCCNC(=O)C1(C)CCN(Cc2csc(-c3ccc(Cl)cc3)n2)C1 (stereo not given)	/	/	.	/	-103	/
CN(CC(=O)NCCN1CCN(c2ccccc2)CC1)S(=O)(=O)c1ccc2c(c1)CCC(=O)N2	.	.	.	.	-64.0	.
COc1ccccc1C1NC=C([N+](=O)[O-])C=C1[N+](=O)[O-] (stereo not given)	.	.	.	.	-62	?
CCc1nc(N2CCN(S(=O)(=O)c3ccc(Br)cc3)CC2)c2c(C)c(C)sc2n1	.	.	.	/	.	.
CCN(CC)CCN1C(=O)/C(=C\c2ccc(Cl)c([N+](=O)[O-])c2)SC1=Nc1ccc(OC)cc1	.	.	.	.	-102	.
CCOc1cc2sc(N3CCC(C(=O)Nc4ccc(C(C)C)cc4)CC3)nc2cc1Br	/	/	.	/	/	/
CCC1Nc2ncnc(N3CCCCC3)c2N(Cc2ccc(Cl)cc2)C1=O (stereo not given)	.	.	.	.	-64.8!	.
CS(=O)(=O)c1ccc2nc(NC(=O)Nc3cccc(Cl)c3)sc2c1	.	.	.	.	.	.
CCCCC(=O)Nc1ccc2nc(SCC(=O)N3CCCC3)sc2c1	/	/	.	/	/	/
COc1ccc(S(=O)(=O)N2CCN(CCOc3ccccc3Cl)CC2)cc1OC	.	.	35.6	.	.	.
Cc1cccc(C(=O)NC2CC3CCC(C2)N3C)c1 (stereo not given)	.	.	.	.	.	.
O=[N+]([O-])c1ccc(NNC(=S)Nc2ccccc2)cc1	?	.	.	.	-93	.
CN(C)c1ccc(CNC(=O)c2cnc3sc(N4CCCC4)nn3c2=O)cc1	/	/	.	/	/	/
O=C(NC(c1ccc(F)cc1)c1ccc2ccccc2n1)C1CCN(CCOc2ccc(Cl)cc2Cl)CC1 (stereo not given)	/	/	.	/	.	/
COc1ccccc1C(C)NCC(=O)NCc1ccc(C)cc1 (stereo not given)	.	.	.	.	-58.5	.
Cc1cc(NC(=O)c2cnc3c(-c4ccccc4)c(C)nn3c2C)ccc1Br	/	/	34	/	/	/
CCOc1ccc(C(=O)NC(=S)Nc2cccc(NC(=O)c3ccco3)c2)cc1[N+](=O)[O-]	.	.	.	.	-68.6	.
C/C(=N\NC(=O)c1ccc2c(c1)OCO2)c1ccc(C(=O)O)s1	.	.	.	.	.	.
CS(=O)(=O)c1ccc2nc(NC(=O)Nc3ccc(Cl)c(Cl)c3)sc2c1	.	.	55	.	.	.
CN(CCNC(=O)c1cccc(N2CCCC2=O)c1)Cc1ccccc1	.	.	.	.	-58.4	.
CC(=O)c1ccc(NC(=O)c2ccc(CN3C(=O)CCn4nc(C)cc43)cc2)cc1	/	/	.	/	/	/
O=C(NNc1nc2ccc(Cl)cc2s1)c1cc(-c2cccs2)nc2ccccc12	.	.	42.5	.	.	.
OCCC1CN(Cc2ccc3c(c2)CCO3)CCN1Cc1ccc(F)cc1 (stereo not given)	.	.	.	.	-59	.

Assay outcomes from PubChem BioAssay.
